Screening results as filed in PubChem BioAssay.
PREPL inhibitor: inhibitors of human prolyl oligopeptidase-like enzyme PREPL; Q4J6C6; recombinant PREPL, fluorescence polarization activity-based probe; inhibition, % at 5.96 µM; 320,000 tested, 0.68% active; AID 2751; in the data active = inhibition above about 43%;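 note: 0% = enzyme with DMSO and 100% = wells lacking enzyme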
ZTA counter: counter-screen for EBNA-1 inhibitors: inhibitors of Epstein-Barr virus ZTA | P03206 | ZTA-DNA binding, fluorescence polarization | inhibition, % at 11 µM | 320,000 tested, 0.15% active; in the data active = inhibition above about 33%
Target sequence (P03206 whole entry, looked up): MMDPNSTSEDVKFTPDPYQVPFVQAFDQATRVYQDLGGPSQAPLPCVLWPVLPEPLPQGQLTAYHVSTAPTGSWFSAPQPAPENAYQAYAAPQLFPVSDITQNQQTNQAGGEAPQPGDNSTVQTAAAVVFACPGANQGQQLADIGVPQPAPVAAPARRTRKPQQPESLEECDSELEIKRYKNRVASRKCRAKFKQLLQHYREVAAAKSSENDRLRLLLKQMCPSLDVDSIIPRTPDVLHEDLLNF
LYPLA2 inh: blocks human lysophospholipase 2, a PME1 counter-screen; O95372; recombinant LYPLA2, FP-Rh probe fluorescence polarization; inhibition, % at 5.9 µM; 320,000 tested, 0.38% active;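 active = inhibition above the screen-wide mean plus 3 SD, limit set per campaign, cut at about 26% in these data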;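 note: 0% = LYPLA2 with DMSO and 100% = wells lacking LYPLA2 enzyme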
Target sequence (O95372 whole entry, looked up): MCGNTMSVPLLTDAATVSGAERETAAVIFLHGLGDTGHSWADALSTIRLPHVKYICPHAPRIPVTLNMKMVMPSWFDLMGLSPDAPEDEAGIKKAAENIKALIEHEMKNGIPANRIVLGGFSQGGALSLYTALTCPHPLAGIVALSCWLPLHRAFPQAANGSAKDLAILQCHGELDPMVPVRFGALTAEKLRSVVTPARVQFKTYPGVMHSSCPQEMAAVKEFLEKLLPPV
LYPLA1 inh: counter-screen for PME1 inhibitors: inhibitors of human LYPLA1. O75608. recombinant LYPLA1, FP-Rh probe fluorescence polarization. inhibition, % at 5.9 µM. 320,000 tested, 0.16% active. AID 2174;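 active = inhibition above the mean of all tested compounds plus 3 SD, set per campaign, cut at about 14% in these data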;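 note: inhibitors block serine hydrolase probe labeling of LYPLA1 so polarization falls; 0% = enzyme with DMSO and 100% = wells lacking LYPLA1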
EBNA-1 inhibitor: blocks EBNA-1 binding to DNA; EBNA-1 DNA binding, fluorescence polarization; inhibition, % at 14.8 µM; 300,000 tested, 0.34% active; in the data active = inhibition above about 28%
LYPLA2 conf: counter-screen for PME1 inhibitors: confirmation of human LYPLA2 inhibitors. recombinant LYPLA2, FP-Rh probe fluorescence polarization. shares compounds with LYPLA2 inh. inhibition, % at 5.9 µM. 1,100 tested, 72% active;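 active = mean inhibition across replicates above the hit cutoff set in the primary screen, cut at about 26% in these data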;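 note: blocked labeling of the enzyme by serine hydrolase FP-Rh probe lowers polarization; 0% = enzyme with DMSO and 100% = wells lacking LYPLA2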
LYPLA2 ABPP: LYPLA2 (human) inhibition, late stage results. shares compounds with LYPLA2 inh. rhLYPLA2 in mouse brain proteome, gel ABPP FP-Rh. inhibition, % at 20 µM. 150 tested, 30% active;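 active = inhibition of LYPLA2 enzyme probe labeling above about 50%, limit read from the data; inactive = inhibition below that limit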;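 note: loss of FP-Rh probe labeling of the LYPLA2 gel band measured as band density; 0% = DMSO only control band and 100% = blank gel background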
* = called active by the depositor; . = no result shown. Rows were chosen to be rich in hits. Some 1.3% of all compounds tested hit in one or more screens of this group.

SMILES | PREPL inhibitor | ZTA counter | LYPLA2 inh | LYPLA1 inh | EBNA-1 inhibitor | LYPLA2 conf | others
COc1ccc(CNC(=O)Cc2c(C(=O)O)[nH]c3ccccc23)cc1 | 20 | 7 | 2 | -3 | -2 | .
COc1ccccc1Oc1ccc(NC(=O)Cc2ccccc2)cc1 | -2 | 8 | 0 | -1 | 9 | .
COc1ccc(N2CCN(C(=O)c3ccc(C(C)(C)C)cc3)CC2)cc1 | 9 | 1 | 79* | 6 | 10 | 87* | LYPLA2 ABPP=86*
Cc1nc(C(=O)NC2CCOCC2)sc1C1(C)CC(c2cccc([N+](=O)[O-])c2)=NO1 (stereo not drawn) | -8 | 6 | 34* | -2 | -6 | 45*
CCCN(CCC)C(=O)c1ccc2c(c1)S(=O)(=O)c1ccccc1C2=O | 6 | 11 | 31* | 5 | 5 | 20
COC(=O)C1=C(CS(=O)(=O)c2ccccc2)NC(=O)NC1c1ccc(OC)c(OC)c1 (stereo not drawn) | -3 | -7 | 32* | -2 | 7 | -1
CC(C)(C)c1ccc(OCC(=O)NCC(c2cccs2)N2CCOCC2)cc1 (stereo not drawn) | 8 | -6 | 1 | 0 | 0 | .
CC(C)(C)c1ccc(C(=O)C2CCCN(C(=O)CN3CCCC3=O)C2)cc1 (stereo not drawn) | -7 | 0 | 1 | -3 | 4 | .
Cc1ccc(NC(=O)CN2C(=O)S/C(=C\c3cc(C)n(-c4ccc(C(=O)O)cc4)c3C)C2=O)cc1 | 17 | -5 | 42* | -5 | 10 | 43*
O=C1CC(c2ccc(OCCCCCOc3ccc(C4CC(=O)NC4=O)cc3)cc2)C(=O)N1 (stereo not drawn) | 3 | 8 | 40* | 4 | -1 | 53* | LYPLA2 ABPP=32
COc1ccccc1C(=O)NC(CCSC)C(=O)NNC(=O)C(C)Oc1ccccc1F (stereo not drawn) | -2 | 6 | 4 | 1 | . | .
CCCN(CCC)CCCNC(=O)c1ccc(CS(=O)(=O)c2c(Cl)cccc2Cl)o1 | -52 | -28 | 11 | 2 | -1 | .
c1nc2ccc(Cc3ccc4nc[nH]c4c3)cc2[nH]1 | -5 | 2 | 1 | -1 | -11 | .
Cc1ccc(OCCNC(=O)c2ccc(NC(=O)CC3SC(N4CCCC4)=NC3=O)cc2)cc1 (stereo not drawn) | -27 | -15 | 45* | 0 | 0 | 40*
Cc1cccc(NC(=O)CN2C(=O)S/C(=C\c3cccn3-c3cccc(C(=O)O)c3)C2=O)c1 | 4 | -3 | 67* | -5 | 6 | 63* | LYPLA2 ABPP=94*
C=C(C)[C@H]1CC=C(C)C(=O)C1 | 1 | 16 | 0 | 2 | . | .
CC/C(=N\NC(=O)c1nnn(-c2nonc2N)c1-c1cccs1)c1ccccc1 | 7 | 4 | -2 | -10 | 0 | .
COc1ccc(N2CCN(C(=O)CCNC(=O)c3ccc(C(C)(C)C)cc3)CC2)cc1 | 16 | 4 | 6 | -3 | 10 | .
COc1ccc(-c2csc(N3C(=O)C4C5c6ccccc6C(c6ccccc65)[C@@H]4C3=O)n2)cc1 (stereo partly drawn) | 4 | 0 | 0 | -2 | 9 | .
COc1ccc(S(=O)(=O)Nc2cc(SCC(=O)O)c(O)c3ccccc23)cc1 | 12 | 13 | 28* | 5 | -15 | 28*
Cc1ncc([N+](=O)[O-])n1CC(=O)Nc1ccc(Br)cc1 | 6 | -8 | 46* | 3 | 2 | 38*
CN(C)c1ccc(CNc2ccc3c(c2)ncn3C)cc1 | 32 | -17 | 2 | 0 | 11 | .
Cc1ccc(Cc2c(C)nc3nc(SCC(=O)NCCCN4CCCCC4)nn3c2C)cc1 | 29 | -8 | 11 | -1 | -10 | .
COc1ccc(N2CCN(C(=O)c3ccc(N4C(=O)NC5CC4(C)Oc4ccccc45)cc3)CC2)cc1 (stereo not drawn) | 7 | 5 | 34* | 0 | -5 | 39*
CCc1nn(CC(=O)NCCc2ccc(S(N)(=O)=O)cc2)c(=O)c2cc3sccc3n12 | -1 | -1 | 8 | 0 | -3 | .
SMILES | PREPL inhibitor | ZTA counter | LYPLA2 inh | LYPLA1 inh | EBNA-1 inhibitor | LYPLA2 conf | others
Nc1ccc(Oc2ccc([N+](=O)[O-])cc2[N+](=O)[O-])cc1 | 5 | 1 | 54* | 2 | 0 | 57* | LYPLA2 ABPP=1
CCNC1=C(Cl)C(=O)c2ccccc2C1=O | 11 | 1 | 7 | 6 | 0 | .
O=C(Nc1ccccc1)c1cccc(C(=O)Nc2ccccc2)n1 | 3 | 8 | -2 | -5 | 11 | .
O=C(Nc1ccc(N2CCN(C(=O)c3cccs3)CC2)cc1)c1ccccc1Cl | 7 | 6 | 41* | 2 | -1 | 41*
Cc1cccc(NC(=O)Cn2c([N+](=O)[O-])cnc2C)c1C | 6 | 4 | 31* | 7 | 7 | 32*
CCOc1ccc(C(=O)NC(=S)Nc2ccc(N3CCCCC3)cc2)cc1[N+](=O)[O-] | 16 | 6 | 16 | -3 | 9 | .
COc1ccc(N2CCN(C(=O)c3ccc(NC(=O)C4=CSCCO4)cc3)CC2)cc1 | 7 | 18 | 35* | -4 | 15 | 38*
CCOc1cccc(/C=N/NC(=S)Nc2cc(S(=O)(=O)N3CCOCC3)ccc2N2CCOCC2)c1O | 22 | 16 | 34* | 2 | -7 | 43*
CCOC(=O)C(Cc1ccc(NC(=O)/C(=C/c2ccc(OC(C)=O)cc2)NC(C)=O)cc1)N1C(=O)c2ccccc2C1=O (stereo not drawn) | 6 | 13 | -2 | -2 | 4 | .
O=C1CN(C(=O)COC(=O)[C@@H]2CCCN2S(=O)(=O)c2ccc(Cl)cc2)c2ccccc2N1 | -6 | . | . | . | . | .
COC(=O)c1cc(S(=O)(=O)N2CCN(c3cccc(OC)c3)CC2)cn1C | -4 | -1 | -5 | 3 | 2 | .
Cc1cc(S(=O)(=O)Nc2c(NC3CCCCC3)c3ccccc3oc2=O)ccc1F | 6 | 4 | 9 | -2 | 15 | .
COc1ccc(N(C(=O)CNC(=O)c2ccco2)C(C(=O)NCC2CCCO2)c2ccc(OC)c(OC)c2)cc1 (stereo not drawn) | 14 | -7 | 9 | 4 | 8 | .
Cc1ccc(C(=O)N2CCN(C)CC2)cc1S(=O)(=O)N1CCCCCC1 | 4 | -4 | 27* | 1 | 1 | -4
CC1CCCC(C)N1C(=O)COC(=O)CCC1CCCC1 (stereo not drawn) | 3 | -3 | 36* | 0 | 4 | 1
ClC(Cl)(c1nnnn1-c1ccccc1)c1nnnn1-c1ccccc1 | 1 | -17 | 7 | -1 | -3 | .
O=C(OCC(=O)N1CCN(C(=O)COC(=O)c2ccc(O)cc2O)CC1)c1ccc(O)cc1O | -2 | -11 | 28* | 4 | 0 | 27*
COc1ccccc1N1CCN(CCCCOc2ccc(C)cc2C)CC1 | 20 | -1 | 8 | 3 | 12 | .
COc1ccc(CCNC(=O)c2ccc(NC(=O)CC3SC(N4CCCC4)=NC3=O)cc2)cc1 (stereo not drawn) | 18 | -5 | 52* | 0 | 0 | 58* | LYPLA2 ABPP=25
Cc1ccc2nc(NC(=O)COC(=O)CSc3nc(C)cc(C)n3)sc2c1 | 14 | 2 | 5 | -4 | -2 | .
